Source: PubChem BioAssay AID2685 (National Center for Advancing Translational Sciences (NCATS), 2010)
About 2,100 (0.66%) of roughly 320,000 compounds were called active. Inconclusive results (about 53%) are left out. This is one part of a sample in which actives are shown more often than they occur. Calls come from the whole dose curve; as a rule, active = well fitted inhibition curve with a large enough effect in the signal ratio, with a control signal flat (not every such curve was filed as active); inconclusive = small, poorly fitted or top-dose-only effect, or effect the other way, or a change in a side signal; inactive = flat fitted curve, though single readings scatter; the % refers to the signal ratio.

Assay: qHTS Assay for Lipid Storage Modulators in Drosophila S3 Cells;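 for cell number change: cells counted by Cell Tracker Red CMTPX staining in the red channel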; for lipid storage change, negative = inhibition: % is set by controls: 0 for no effect and ±100 for the full control effect
Settings: BODIPY lipid droplet fluorescence, 18-24 h, cells fed with added oleic acid; cell number change: measured here: cell count max response; series mostly up to 46.1 µM; lipid storage change, negative = inhibition: at the top concentration
Method in brief: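 Drosophila S3 cells loaded with oleic acid (400 uM, as added) and compounds at several concentrations; lipid droplets imaged by 488-nm laser-scanning cytometry, 500–530 nm intensity and object ratio to cell channel. Percent activity normalized to 20 uM Triacsin C.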
Potency is the fitted concentration of half-maximal effect.

Structure (SMILES) | lipid storage change, negative = inhibition | cell number change [%] | outcome | Potency
CN1CCN(NC(=O)c2ccc(S(=O)(=O)N3CC4(C)CC3CC(C)(C)C4)cc2)CC1 (configuration not stated) | -1.05% (inactive) | 3.86 |  | 
COc1ccc(NC(=O)CCn2c(=O)c3cccn3c3ccccc32)cc1 |  | -20.6 | inactive | 
Cc1ccc(S(=O)(=O)N(C)C)cc1NC(=O)COC(=O)c1ccc(Cl)cc1 |  |  | inactive | 
CCOc1ccc(NC(=O)CSc2nc3ccccc3nc2N2CCOCC2)cc1 |  | -28 |  | 20.6 µM (active)
CC(=O)NCCC(=O)Nc1nc(-c2ccccc2Cl)cs1 |  |  | inactive | 
CC(=O)Nc1nnc(S(=O)(=O)N2CCN(c3ccc([N+](=O)[O-])cc3Cl)CC2)s1 |  | -24.2 | inactive | 
O=C(O)c1c2c(nc3ccc(Cl)cc13)CCC2 |  |  |  | 0.0517 µM (active)
CC1CCC(NC(=O)COC(=O)c2cccnc2Cl)CC1 (configuration not stated) |  |  | inactive | 
O=C(NC1CC1)c1ccc(S(=O)(=O)NCC2CCCCC2)cc1 | 1.43% (inactive) | 6.17 |  | 
O=[N+]([O-])c1ccc(N2CCCC2)nc1N1CCCC1 | -1.16% (inactive) | 16.9 |  | 
Brc1cccc(-c2nnc(-c3ccccc3)o2)c1 | 2.23% (inactive) | 1.68 |  | 
COCCSc1nnc(NC(=O)COC)s1 |  | -16.2 |  | 25.9 µM (active)
O=C1CCCN1c1ccc(S(=O)(=O)N2CCCCC2)cc1[N+](=O)[O-] | 2.6% (inactive) | 14.2 |  | 
Cn1c(SCc2ccccn2)nc2c1c(=O)[nH]c(=O)n2C |  | 0.681 |  | 2.59 µM (active)
N#Cc1c(-c2ccco2)cc(-c2ccccc2)[nH]c1=O | 15.9% (inactive) |  |  | 
Cc1cccc(C)c1NC(=O)CN(C)C(=O)c1cccc(S(=O)(=O)N2CCN(C)CC2)c1 | -25% [at 0.0737 µM] (inactive) | 10.4 |  | 
CCN(CC)c1ccc(/C=C(\C#N)C(=O)c2ccc(Br)cc2)cc1 |  |  |  | 25.9 µM (active)
COCCNCC1C(Oc2ccc(Cl)cc2)C(=O)N1c1ccccc1C (configuration not stated) | 6.12% (inactive) | 19.6 |  | 
CCn1cc(/C=N/O)c(C)n1 | 7.49% (inactive) | 7.41 |  | 
CCCCC(C(=O)N/N=C/c1ccccn1)C(=O)N/N=C/c1ccccn1 | 15.9% (inactive) | 2.01 |  | 
CCCN1CCC(N2CCCC(C(=O)O)C2)CC1 (configuration not stated) | 4% (inactive) | 9.47 |  | 
Cc1ccsc1C=Nc1ccc(O)cc1 | -2.45% (inactive) | -20.6 |  | 
O=C(NCc1cccnc1)C1CCN(c2ccc(S(=O)(=O)N3CCOCC3)cc2Cl)CC1 | -21.4% (inactive) | 0.843 |  | 
COc1ccc(NS(=O)(=O)c2cccc(C(=O)NCC3(N4CCOCC4)CCCCC3)c2)cc1 | -19.7% (inactive) | 1.17 |  | 

Structure (SMILES) | lipid storage change, negative = inhibition | cell number change [%] | outcome | Potency
COc1ccc([N+](=O)[O-])cc1NCC(=O)Nc1cc(S(=O)(=O)N2CCCCC2)ccc1C |  | -23.1 |  | 16.4 µM (active)
Cc1ccc(SCc2nc3ccccc3n2CC(=O)Nc2ccc(Cl)cc2)cc1 |  | -17.3 |  | 11.6 µM (active)
COc1ccccc1NS(=O)(=O)c1ccc2nc(CCl)[nH]c2c1 |  | -11.7 |  | 0.259 µM (active)
COC(=O)C1=C(C)N(Cc2ccccc2)C(=NCc2ccccc2)N[C@H]1c1cccc(F)c1 | -22.4% (inactive) | -6.29 |  | 
COc1ccc(C)cc1NC(=O)NCCC1=CCCCC1 |  |  | inactive | 
OCCN(Cc1ccccc1)CC1CC2C=CC1C2 (configuration not stated) |  | 0.638 |  | 29.1 µM (active)
Cc1ccccc1NC(=O)CN1C(=O)N/C(=C\c2ccc(N3CCOCC3)c(F)c2)C1=O | 9.21% (inactive) | -7.47 |  | 
CCCCOC(=O)Nc1nnc(COc2ccccc2)s1 |  | -19.4 | inactive | 
O=c1ncn(-c2ccccc2C(F)(F)F)c2ncccc12 | 14.1% (inactive) | -1.22 |  | 
CCN=C1S/C(=C\c2cc(Br)c(O)c(OC)c2)C(=O)N1CC | -24.6% (inactive) | -10.5 |  | 
O=C(NCc1cccnc1)C1CCCN(Cc2cnn(-c3ccccc3)c2-n2cccc2)C1 (configuration not stated) | 0.331% (inactive) | -3.38 |  | 
CCC(C)(C)n1nnnc1C(c1cc2cc(C)cc(C)c2[nH]c1=O)N1CCCC1 (configuration not stated) | 8.01% (inactive) | 6.4 |  | 
C=CCn1c(C)c(C(C)=O)c(N2CCN(c3ccccc3)CC2)nc1=S |  | -14.3 | inactive | 
CCOC(=O)CC(NC(=O)c1cc2ccccc2oc1=O)c1cccc([N+](=O)[O-])c1 (configuration not stated) |  | 11.6 | inactive | 
CCOc1ccc(N(CC(=O)Nc2ccc(C)cc2)S(=O)(=O)c2c(C)[nH]c(=O)[nH]c2=O)cc1 |  | -18.6 | inactive | 
CC(=O)Nc1cccc(NC(=O)c2ccccc2OCc2ccccc2)c1 |  | 4.05 |  | 0.103 µM (active)
N#C/C(=C\c1ccc(-c2ccccc2C(=O)O)o1)c1nc2ccccc2[nH]1 | -14.4% (inactive) | -1.22 |  | 
O=C(CSc1ncn[nH]1)c1ccc(OC(F)F)cc1 | 14.1% (inactive) | 6.27 |  | 
Cc1ccc(C(=O)Nc2cccc(C(=O)O)c2)cc1 | -0.691% (inactive) | -13.9 |  | 
O=C(CS(=O)(=O)c1c[nH]c2ccccc12)Nc1ccc(F)cc1 | -0.0934% (inactive) | 1.05 |  | 
CCOC(=O)C1=C(C)OC(N)=C(C#N)C1c1cccc(C)c1 (configuration not stated) | 17.7% (inactive) | 26.4 |  | 
CCOc1ccccc1N1C(=O)c2ccc(C(=O)O)cc2C1=O |  | -1.3 |  | 4.61 µM (active)
CCOC(=O)C1=C(C)NC(=O)NC1c1ccc(OC(=O)c2ccco2)cc1 (configuration not stated) | 3.41% (inactive) | -14 |  | 
